NPR1 antag = Natriuretic polypeptide receptor (hNpr1) antagonism - Primary qHTS | HEK293 hNpr1 GloSensor cGMP, ANP-stimulated luminescence | Potency, µM (top dose mostly 46.3 µM), for inactives: at the highest dose activity change, negative = inhibition, most hits filed as inhibitors | 76,000 compounds, 1.6% hits | AID 1347048, 2019; calls by dose curve; also: % is scaled to controls: 0 for no effect and ±100 for the full control effect; nearly all actives have a fitted effect of over 60% in size
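Compound pre-incubated 30 min at room temperature on GloSensor-loaded HEK293 cells stably carrying hNpr1 and the pGS-40F cGMP biosensor. Stimulation uses hNppA at 0.1 nM final; luminescence is taken at baseline and 20 min post-agonist.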
FLuc inh-1 = Firefly luciferase inhibition profiling of diverse chemical library using quantitative high-throughput screening | Luciferin 4-monooxygenase (Photinus pyralis), P08659 | purified P. pyralis luciferase, luminescence, biochemical | Potency, µM (series often up to 115 µM), most hits filed as inhibitors | 76,000 compounds, 2.5% hits; also: % is scaled to controls: 0 for no effect and ±100 for the full control effect; nearly all actives have a fitted effect of over 65% in size
Target sequence (P08659 whole entry, looked up): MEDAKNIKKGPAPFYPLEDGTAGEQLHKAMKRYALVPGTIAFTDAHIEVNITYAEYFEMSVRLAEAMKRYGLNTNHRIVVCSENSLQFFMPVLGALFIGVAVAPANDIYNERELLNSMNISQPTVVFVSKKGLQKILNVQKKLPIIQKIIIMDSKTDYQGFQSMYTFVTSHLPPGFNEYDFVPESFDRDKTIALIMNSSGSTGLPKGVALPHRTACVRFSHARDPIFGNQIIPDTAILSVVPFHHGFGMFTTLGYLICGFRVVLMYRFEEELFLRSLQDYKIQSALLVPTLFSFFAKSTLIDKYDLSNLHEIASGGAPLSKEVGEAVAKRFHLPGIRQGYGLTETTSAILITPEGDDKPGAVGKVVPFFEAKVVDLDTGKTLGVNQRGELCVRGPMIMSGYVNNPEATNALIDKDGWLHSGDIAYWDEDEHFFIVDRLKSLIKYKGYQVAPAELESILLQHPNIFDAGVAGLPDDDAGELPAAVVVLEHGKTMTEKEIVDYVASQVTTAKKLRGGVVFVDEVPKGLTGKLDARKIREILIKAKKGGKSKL
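Inhibitors were tested against purified firefly luciferase in a biochemical, low-substrate format (both substrates at 10uM) and luminescence measured with a CCD imager.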
HEK293 tox = Cytotoxic Profiling in HEK 293 Cell Line of Diverse Libraries Using Quantitative High-Throughput Screening | HEK 293 viability, ATP luminescence (CellTiter-Glo), 48-72 h | Potency, µM (series often up to 115 µM), without a hit: top-dose activity change, negative = cytotoxicity, usual class: inhibitors | 94,000 compounds, 6.6% hits | AID 1345083, 2018; also: % is scaled to controls: 0 for no effect and ±100 for the full control effect; nearly all actives have a fitted effect of over 60% in size
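HEK 293 seeded at 250 cells/well receive compound via pintool. After 48 or 72 hr at 37 degree Celsius, 5% CO2 and 95% humidity, CellTiter-Glo is dispensed and luminescence read following 10 min at room temperature.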
3T3 cytotox = Cytotoxic Profiling in NIH 3T3 Cell Line of Diverse Libraries Using Quantitative High-Throughput Screening; Potency, µM (doses to about 96.7 µM), for inactives: at the highest dose activity change, negative = cytotoxicity, usual class: inhibitors; 94,000 compounds, 4.3% hits; NIH 3T3 viability, CellTiter-Glo ATP luminescence, 48-72 h; also: % is scaled to controls: 0 for no effect and ±100 for the full control effect; nearly all actives have a fitted effect of over 55% in size
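Cells were seeded at 400 per well, treated with pin-transferred compound, and kept 48 or 72 hr at 37 °C before CellTiter-Glo addition and luminescence imaging of cellular ATP.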
GPT2 inh = Primary qHTS assay for inhibitors of Glutamate pyruvate transaminase 2 (GPT2); Alanine aminotransferase 2 (Homo sapiens), Q8TD30; Recombinant GPT2, coupled pyruvate oxidase/HRP Amplex Red fluorescence; Potency, µM (titrated, usually from 57.7 µM), for the others: top-dose activity change, negative = inhibition, usual class: inhibitors; 100,000 compounds, 0.25% hits; AID 1671188, 2021; also: % is scaled to controls: 0 for no effect and ±100 for the full control effect; nearly all actives have a fitted effect of over 60% in size
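Recombinant GPT2 (10ng/uL) with 250uM a-KG and 2mM L-alanine, 30 min at room temperature, in HEPES pH 7.5 buffer. Pyruvate detected by pyruvate oxidase/HRP/Amplex Red fluorescence after 30 min in the dark; AOA (50uM) as positive control.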
FLuc SDR -ATP = Firefly luciferase (FLuc-C-HiBiT) SDR gain of signal screen - without ATP; shares compounds with FLuc inh-1; 1,300 compounds, 7.8% hits; Purified FLuc-C-HiBiT, Nano-Glo HiBiT luminescence, no ATP; Potency, µM (series often up to 32.7 µM), for inactives: top-dose activation (signal gain), actives largely listed as activators; also: nearly all actives have a fitted effect of over 55% in size
FLuc SDR ATP = Firefly luciferase (FLuc-C-HiBiT) SDR gain of signal screen - plus ATP. AID 1963319, 2024. shares compounds with FLuc inh-1. Potency, µM (doses to about 32.7 µM), without a hit: at the highest dose activation (gain of signal), hits mostly activators. 1,300 compounds, 8.7% hits. purified FLuc-C-HiBiT + ATP, HiBiT complementation luminescence;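 also: signal reports ligand binding via conformational change of the enzyme rather than luciferase catalysis; % of control where 0% means no effect; nearly all actives have a fitted effect of over 55% in size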
FLuc inh-2 = Firefly luciferase (FLuc-C-HiBiT) enzymatic inhibition screen - Functional assay; shares compounds with FLuc inh-1; purified FLuc-C-HiBiT enzyme, luciferin luminescence; Potency, µM (series often up to 32.7 µM), for the others: top-dose activity change, negative = inhibition, actives largely listed as inhibitors; 1,300 compounds, 42% hits; AID 1963320, 2024; also: % is scaled to controls: 0 for no effect and ±100 for the full control effect; nearly all actives have a fitted effect of over 70% in size
* hit, by the source's call; i = inactive; ? = inconclusive; . = not tested or not shown; [ ] = remark or other dose. Shown are actives, neighbours in structure and some others; about 10% of the full set was active somewhere. Unless noted, calls follow the shape of the dose curve; as a rule, active = well fitted curve in the direction sought with a large enough effect; inconclusive = small, poorly fitted or top-dose-only effect, or another doubt; inactive = no such curve, though single readings can be large; an effect the other way counts as inactive or inconclusive. Potency is read from the fitted curve at half-maximal effect.

SMILES	NPR1 antag	FLuc inh-1	HEK293 tox	3T3 cytotox	GPT2 inh	FLuc SDR -ATP	FLuc SDR ATP	FLuc inh-2
O=C(c1ccccc1)N1CCC2(CC1)C(=O)NN=C2c1cccnc1	0%	i	1%	-11%	i	.	.	.
Cc1ccc(C2=NC(c3ccccc3)=Nc3ccc(Cl)cc3N2)cc1	.	.	.	.	.	13%	10%	-9%
COc1ccccc1Nc1ccnc(N2CCCC(C(=O)NCC(F)F)C2)n1 (centres undefined)	.	.	?	?	i	.	.	.
COc1cccc(-c2c(C(=O)NCC3CCCCC3)nc3sccn23)c1	.	.	-6%	?	-6%	.	.	.
Cc1ccc(N2CCN(c3nc(C(=O)O)cs3)CC2)cc1	-16%	1.4µM*	-2%	-6%	-1%	13%	?	2µM*
O=C(c1ccc[nH]1)N1CCN(C(=O)c2nnn3c2COC(c2ccc(Cl)cc2)C3)CC1 (centres undefined)	-2%	i	-19%	-11%	i	.	.	.
Cn1cc(-c2cccc(COc3ccc4c(cnn4CC[S+](C)(=O)[O-])c3)c2)cn1	?	5.6µM*	?	?	4%[88.5 µM]	25%[49.3 µM]	?	?
CCN1c2cc(C(=O)NCc3ccc(OC)cc3)ccc2C(=O)N2CCCCC21 (centres undefined)	-19%	i	?	?	i	.	.	.
COc1ccc(C(=O)NC2CCN(C(=O)c3ccc(-c4cncnc4)cc3)CC2)cc1	.	.	-15%	-12%	i	.	.	.
NC(=O)COC(=O)c1ccccc1-c1nc2ccccc2s1	.	.	.	.	.	12%	8%	-5%
O=C(O)c1ccc(-c2noc(-c3cccc(C(F)(F)F)c3)n2)cc1	.	.	.	.	.	12%	20%	?
COC(=O)[C@@H]1C[C@H](NC(=O)c2ccc(Oc3ccccc3)cc2)CN1C	-1%	14µM*	-26%	-22%	i	16%	12%	?
Clc1ccc2c(c1)-n1cc(-c3ccccc3)nc1CO2	.	.	.	.	.	16%	11%	-19%
CCc1ccc2oc(-c3ccc(C)c(NC(=O)c4ccc(C#N)cc4F)c3)nc2c1	.	.	.	.	.	17%	13%	-15%
COc1ccc(-n2nc3ccc(NC(=O)c4c(OC)cccc4OC)cc3n2)cc1	.	.	.	.	.	16%	12%	-16%
COc1ncccc1-c1cc2c(nc1-c1ccccc1)nc(C(=O)NCCN(C)C)n2C	-15%[70.6 µM]	i	?	?	1%[88.5 µM]	.	.	.
CC(=O)Nc1ccc(NC(=O)c2cc(-c3ccc4c(c3)OCCO4)on2)cc1	.	.	.	.	.	?	?	0.62µM*
COc1ccc2nc(-c3cccc(C(C)=O)c3)sc2c1	.	.	.	.	.	12µM*	?	1.2µM*
COc1cccc(-c2cccc(C(=O)N3CCCC3C(=O)NCc3cccs3)c2)c1 (centres undefined)	.	.	?	-32%	i	.	.	.
CC1(C)CC[C@]2(C(=O)OC3OC(CO)C(O)C(O)C3O)CC[C@]3(C)C(=CCC4[C@@]5(C)CC[C@H](OC6OC(C(=O)O)C(O)C(OC7OC(CO)C(O)C(O)C7O)C6O)C(C)(C)C5CC[C@]43C)C2C1 (some centres undefined)	.	.	.	.	i	.	.	.
COc1ccc(C)cc1NC(=O)c1ccc2c(Cl)c3c(nc2c1)CCC3	.	.	.	.	.	23%	16%	?
COc1cccc(-c2noc(Nc3ccc4c(c3)OCCO4)n2)c1	5µM*	0.32µM*	?	-60%	?	?	?	1.6µM*
CN1CCCN(C(=O)Nc2ccc3c(c2)OCCO3)c2ccccc21	-16%	11µM*	-18%	?	0%	26%	?	?
Cc1nn(-c2ccc(C(C)(C)C)cc2)c(C)c1[C@@H]1C=C[C@@H](NC(=O)COCC(=O)O)C1	-2%[70.6 µM]	22µM*	3%[172 µM]	?	i	28%[49.3 µM]	18%[49.3 µM]	?
O=C(Nc1cc(Cl)cc(Cl)c1)c1ccn2nccc2c1	-24%[70.6 µM]	14µM*	-37%[172 µM]	?	i	24%[49.3 µM]	17%[49.3 µM]	?
SMILES	NPR1 antag	FLuc inh-1	HEK293 tox	3T3 cytotox	GPT2 inh	FLuc SDR -ATP	FLuc SDR ATP	FLuc inh-2
CCN(CC1CCCO1)C(=O)C1CCN(c2nc(-c3ccccc3)nc3c2CCC3)CC1 (centres undefined)	0%	i	?	?	-6%	.	.	.
O=C(CN1CCCc2nc(-c3ccccc3)ncc2C1=O)NCCCn1cccn1	.	.	-26%	-26%	i	.	.	.
Cc1cc(C)cc(Nc2nc(-c3ccccc3F)no2)c1	?	1.6µM*	40µM*	45µM*	i	16%	14%	6.2µM*
O=C(Nc1cccc(F)c1)N1C[C@@H]2C[C@H](C1)c1c(-c3cc4ccccc4s3)ccc(=O)n1C2	-5%	?	?	?	-5%	.	.	.
Cc1ccc2nc(-c3ccc(NC(=O)COc4c(C)ccc(C)c4C)cc3)sc2c1	.	.	.	.	.	17%	15%	?
Fc1ccc(-n2ncc3c(N4CCC(Cc5ccccc5)CC4)ncnc32)cc1	.	.	.	.	.	15%	8%	1%
